From PubChem BioAssay
SMN2 splice enh: increases expression of the SMN2 splice variant. AID 1458. Potency, µM (doses to about 46.1 µM), for the others: at the top dose activity change, positive = activation, most hits filed as activators. 210,000 compounds, 2.8% hits. HEK293 SMN2-luciferase splicing reporter, luminescence, 30-36 h; also: % of control where 0% means no effect; nearly all actives have a fitted effect of over 55% in size
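qHTS luciferase splicing reporter: luminescence rises when SMN2 exon 7 is included in transfected HEK293 cells. Compound exposure lasted 30-36 h at 37C, with 4.5 mM final sodium butyrate as control, followed by a ONE-Glo read.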
NPC1 promoter act: NPC1 promoter activation; Huh7 NPC1 promoter luciferase reporter, 24 h; Potency, µM (doses to about 9.22 µM), for the others: at the top dose activation, usual class: activators; 320,000 compounds, 2.4% hits; AID 485313; also: % of control where 0% means no effect; nearly all actives have a fitted effect of over 60% in size
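Huh7 reporter cells (NPC1 promoter driving luciferase) are dosed with compound for 24 h at 37 °C, 5% CO2; luciferase detection reagent is then added and luminescence measured after 10 min at ambient temperature.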
FLuc counter: counter-screen for miR-21 project: firefly luciferase inhibitors or activators | P08659 | purified FLuc, Km substrates, luminescence inhibition | Potency, µM (doses to about 57.5 µM), for the others: at the top dose activity change, negative = inhibition, hits mostly inhibitors | 360,000 compounds, 6.9% hits | AID 588342;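 also: plate controls were vehicle for no effect and reference inhibitor for full effect; nearly all actives have a fitted effect of over 55% in size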
Target sequence (P08659 whole entry, looked up): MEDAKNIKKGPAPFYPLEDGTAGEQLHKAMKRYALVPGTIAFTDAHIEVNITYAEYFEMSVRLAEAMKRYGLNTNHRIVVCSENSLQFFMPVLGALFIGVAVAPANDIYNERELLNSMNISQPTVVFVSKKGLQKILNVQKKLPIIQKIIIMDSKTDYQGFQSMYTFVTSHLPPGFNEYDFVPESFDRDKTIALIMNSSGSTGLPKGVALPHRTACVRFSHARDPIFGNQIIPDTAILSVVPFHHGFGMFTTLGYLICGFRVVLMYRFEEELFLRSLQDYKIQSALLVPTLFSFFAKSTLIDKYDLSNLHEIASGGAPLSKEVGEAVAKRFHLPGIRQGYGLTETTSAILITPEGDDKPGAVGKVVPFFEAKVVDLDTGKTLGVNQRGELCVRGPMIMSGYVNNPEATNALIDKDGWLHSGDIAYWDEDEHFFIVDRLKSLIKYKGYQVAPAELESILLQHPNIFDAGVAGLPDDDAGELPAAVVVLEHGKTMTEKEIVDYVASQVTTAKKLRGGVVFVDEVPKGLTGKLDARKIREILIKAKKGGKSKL
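Purified P. pyralis luciferase, 10 nM final, with Km-level 10 uM D-luciferin and 10 uM ATP in 50 mM Tris acetate pH 7.5, 10 mM Mg acetate, 0.01% Tween-20, 0.05% BSA; 6-point qHTS titration about 60 µM downward; luminescence read.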
ELG1 genotoxic: genotoxicity induction in ELG1-luciferase HEK293T cells. HEK293T ELG1-luciferase reporter, luminescence, 16 h. Potency, µM (series often up to 46 µM), for inactives: at the highest dose activity change, positive = activation, most hits filed as activators. 330,000 compounds, 1.3% hits. AID 504466; also: % of control where 0% means no effect; nearly all actives have a fitted effect of over 60% in size
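16 hr compound incubation (37 °C, 5% CO2) of HEK293T cells carrying luciferase-tagged ELG1; luciferase then measured by ONE-Glo luminescence after 30 min at RT.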
Rab9 promoter act: Rab9 promoter activation | Huh7 Rab9 promoter-luciferase reporter, luminescence, 24 h | 320,000 compounds, 2.8% hits | Potency, µM (highest dose often 9.22 µM), for the others: at the top dose activation, negative = inhibition, most hits filed as activators; also: % of control where 0% means no effect; nearly all actives have a fitted effect of over 60% in size
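Luciferase signal after 10 min detection reagent at ambient indicates Rab9 promoter upregulation; stably transfected Huh7 cells were treated 24 h with compound in DMSO at 37 °C, 5% CO2.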
Luc counter: blocks Kinase-Glo luciferase, a counter-screen artifact; Q27757; Kinase-Glo luciferase, ATP luminescence, 8 min; Potency, µM (top dose mostly 38.3 µM), for the others: top-dose activity change, negative = inhibition, hits mostly inhibitors; 200,000 compounds, 0.28% hits; also: % is scaled to controls: 0 for no effect and ±100 for the full control effect; nearly all actives have a fitted effect of over 60% in size
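Inhibition of Kinase-Glo luciferase light generation was assessed at 10 uM ATP in pH 7.2 imidazole buffer, with luminescence measured after eight minutes at ambient temperature.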
* hit, by the source's call; ? = inconclusive; nt = not tested or not shown; [ ] = another dose, or the depositor's remark. The list is not random: actives were taken first. Their share in the collection is about 7.5%. Calls follow the shape of the dose curve; as a rule, active = well fitted curve in the direction sought with a large enough effect; inconclusive = small, poorly fitted or top-dose-only effect, or another doubt; inactive = no such curve, though single readings can be large; an effect the other way counts as inactive or inconclusive. Potency is read from the fitted curve at half-maximal effect.

SMILES	SMN2 splice enh	NPC1 promoter act	FLuc counter	ELG1 genotoxic	Rab9 promoter act	Luc counter
Cc1ccc(/C=N/NC(=O)c2c[nH]c3ccccc23)s1	13µM*	1.6µM*	7.6µM*	14%	0.56µM*	-1%
Cc1ccccc1CNC(=O)C1CCN(S(=O)(=O)Cc2ccccc2)CC1	nt	nt	1%	nt	nt	nt
COc1cc(C)ccc1OCc1cc(C(=O)NCCN2CCOCC2)no1	nt	2.2µM*	11µM*	?	4µM*	nt
COc1ccc(-c2oc3ncn4nc(COc5ccc(Cl)cc5)nc4c3c2-c2ccc(OC)cc2)cc1	2%	nt	1%	nt	nt	nt
COc1ccccc1C(=O)NC(=S)N1CCCc2ccccc21	-87%	-17%	21µM*	10%	8%	-3%
COc1ccccc1OCc1ccc(C(=O)N(C)C)o1	?	2%	?	18%	-8%	-7%
O=C(NCc1ccco1)c1cc(-c2ccc(F)cc2)on1	21%	2.5µM*	?	?	2.8µM*	6%
CC(C)c1ccc(-c2nnn(CCC(=O)O)n2)cc1	-27%	-18%	9.5µM*	-4%	-25%	-1%
Cc1cc(/C=C2/NC(=O)N(c3ccccc3)C2=O)c(C)n1-c1cccnc1	7.9µM*	2.2µM*	3.4µM*	?	1.6µM*	-4%
Cc1ccnc(NS(=O)(=O)c2ccc(NC(=O)c3nc(SC(C)C)ncc3Cl)cc2)n1	-3%	nt	?	nt	nt	nt
CC1(C)S[C@H]2[C@@H](NC(=O)C(N)c3ccccc3)C(=O)N2[C@H]1C(=O)O (stereo partly specified)	nt	nt	nt	nt	nt	-1%
FC(F)(F)c1cccc(N2CCc3cn[nH]c32)c1	-14%	10%	24µM*	14%	-1%	-3%
Nc1cccc(-c2cn3ccsc3n2)c1	nt	nt	21µM*	nt	nt	nt
CN(C)c1ccc(CNC(=O)c2sc3ncccc3c2-n2cccc2)cc1	nt	nt	1%	nt	nt	nt
CC1C(=O)Nc2ccccc2N1C(=O)c1ccc(F)cc1 (stereo unspecified)	nt	-2%	-2%	2%	-1%[1.84 µM]	nt
Cc1ccc(C)c(OCC(=O)Nc2cc(NC(=O)COc3cc(C)ccc3C)cc(C(=O)O)c2)c1	nt	10%	?	6%	12%	nt
CCCCCCC[C@@H](C/C=C/CCC(=O)N(C)C/C(=C/Cl)C/C(=C\C(=O)N1C[C@H](O)CC1=O)OC)OC	nt	nt	nt	-11%	nt	nt
N/C(=N\OC(=O)/C=C/c1ccccc1Cl)c1cccnc1	nt	?	7.6µM*	21µM*	?	nt
Cc1ccc(Nc2nnc(SC3CCOC3=O)s2)cc1 (stereo unspecified)	14%	7%	17µM*	3%	-3%	1%
CCc1cc(C(=O)N2CCCC(CO)(Cc3ccc(F)cc3)C2)n(C)n1 (stereo unspecified)	nt	1%	4%	-2%	5%	nt
O=C(NCc1ccc(Cl)cc1)c1cc(-c2ccco2)on1	nt	1%	-2%	5%	13%	nt
CN1CCCN(S(=O)(=O)c2cccc(C(F)(F)F)c2)c2nc3ccccc3nc21	nt	0%	nt	-8%	-9%	nt
CN1CCN(S(=O)(=O)c2ccc(NC(=S)NC(=O)C(C)(C)C)cc2)CC1	nt	-12%	2%	0%	-1%	0%
COc1ccc(C)cc1N(C)C(=O)Cc1c(C(=O)O)n(C)c2ccccc12	nt	0%	1%	-4%	0%	nt
CC(C)C(NC(=O)OCc1ccccc1)C(=O)OCC(=O)N1CCCCC1 (stereo unspecified)	?	29%	17µM*	21µM*	?	-7%
SMILES	SMN2 splice enh	NPC1 promoter act	FLuc counter	ELG1 genotoxic	Rab9 promoter act	Luc counter
Cc1ccc(OCC(=O)NC2=NCCS2)cc1	-17%	24%	11µM*	4%	20%	-7%
O=C1CCCCC1Sc1nnc(Nc2ccccc2)s1 (stereo unspecified)	10µM*	2.5µM*	19µM*	?	3.2µM*	-2%
O=C(NNC(=O)C1CCC1)c1ccccc1F	nt	6%	3%	1%	-1%	nt
Nc1nc(N)nc(-c2ccc(Cl)c(Cl)c2)n1	nt	2µM*	4.8µM*	7%	?	nt
O=C(COC(=O)c1ccccc1-n1cnnn1)c1ccc(Br)cc1	nt	-3%	5.4µM*	18µM*	-1%	nt
Cc1ccc2nc(NC(=O)CSCC(=O)Nc3cc(C)on3)sc2c1	nt	?	?	?	2.5µM*	nt
Cc1cc(C)c(NC(=O)Cn2nnc(-c3ccccc3)n2)c(C)c1	7%	nt	-6%	nt	nt	nt
CCN(C(=O)Cc1cccs1)c1nnc(-c2cc(OC)c(OC)c(OC)c2)s1	25µM*	-2%	0%	?	-1%	1%
COc1cc(NC(=O)c2cc(-c3ccco3)on2)cc(OC)c1OC	nt	2%	1%	-19%	-1%	nt
CN(C(=O)CSc1nnc(NC2CCCCC2)s1)C1CCS(=O)(=O)C1 (stereo unspecified)	23%	0%	2%	3%	3%	0%
Cc1ccc(OC(=O)COc2ccccc2)c(-n2nc3ccccc3n2)c1	20%	3.5µM*	8.5µM*	7.3µM*	2µM*	-2%
O=C(Nc1ccc(Cl)cc1Cl)c1cc(S(=O)(=O)N2CCC3(CC2)OCCO3)ccc1F	nt	nt	-3%	nt	nt	nt
Cc1nnc(NC(=O)c2cc3ccccc3o2)s1	nt	?	6µM*	?	?	nt
Cc1cccc(Nc2cc(C)nc3nc(-c4ccccc4)nn23)c1	-6%	nt	-8%	nt	nt	nt
CCOC(=O)CSc1nc2nc(C)cc(C)n2n1	8%	-5%	0%	-5%	2%	2%
c1ccc(CSc2ncn(-c3ccccc3)n2)cc1	14µM*	3.2µM*	4.8µM*	4.1µM*	2.2µM*	-4%
Cc1c(C)c2ccc(OCC(=O)NCc3ccccn3)cc2oc1=O	nt	-5%	4%	8%	3%	nt
CCCCN(C(=O)C(C)Oc1ccc(Br)cc1)c1c(N)n(Cc2ccccc2)c(=O)[nH]c1=O (stereo unspecified)	nt	0%	3%	3%	5%	nt
CCOC(=O)NS(=O)(=O)c1ccc(CCNC(=O)c2cc(C)on2)cc1	10%	0%	0%	-5%	-6%	6%
Cn1cc(SCC(=O)Nc2ccc3c(c2)OCCO3)c2ccccc21	2%	14%	17µM*	?	11%	0%
Cn1ccsc1=NC(=O)c1ccc(S(C)(=O)=O)c([N+](=O)[O-])c1	nt	?	4.8µM*	12%	30%	nt
